Reference: PubChem BioAssay (NCATS)
Records with an inconclusive call do not appear. Where a call stands in place of a potency, no number is given. Values without a mark were called inactive. The source made the active and inactive calls. Calls follow the shape of the dose curve; as a rule, active = well fitted curve in the direction sought with a large enough effect; inconclusive = small, poorly fitted or top-dose-only effect, or another doubt; inactive = no such curve, though single readings can be large; an effect the other way counts as inactive or inconclusive.

Legend:
[1] = target: Rap guanine nucleotide exchange factor 3 (Homo sapiens) (UniProt O95398); test: Confirmatory qHTS for agonist of cAMP-regulated guanine nucleotide exchange factor 3 (EPAC1) (AID 1645881); also: nearly all actives have a fitted effect of over 75% in size; also: potency is read from the fitted curve at half-maximal effect;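 as to activation: EPAC1 catalysed release of BODIPY-GDP from Rap1B seen as fluorescence loss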
[2] = target: Rap guanine nucleotide exchange factor 4 (Homo sapiens) (UniProt Q8WZA2); test: Confirmatory qHTS for agonist of cAMP-regulated guanine nucleotide exchange factor 4 (EPAC2) (AID 1645884);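 also: nucleotide exchange releases bodipy-GDP from Rap1 and this lowers its fluorescence; nearly all actives have a fitted effect of over 65% in size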; also: potency is read from the fitted curve at half-maximal effect
[3] = target: Rap guanine nucleotide exchange factor 4 (Homo sapiens) (UniProt Q8WZA2); test: Confirmatory qHTS for antagonist of cAMP-regulated guanine nucleotide exchange factor 4 (EPAC2) (AID 1645885); also: nearly all actives have a fitted effect of over 25% in size; also: potency is read from the fitted curve at half-maximal effect
[4] = target: Rap guanine nucleotide exchange factor 3 (Homo sapiens) (UniProt O95398); test: Counterscreen qHTS for antagonist of cAMP-regulated guanine nucleotide exchange factor 3 (EPAC1) (AID 1645888);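 also: fluorescence loss as bound BODIPY-GDP is released from Rap1B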
Method in brief: (§1)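 Rap1B–BODIPY-GDP (250 nM) with 50 uM GDP; compounds pin-transferred to 9.74 nM–152 uM final (activator) or from 7.32 nM upwards (inhibitor). Fluorescence Ex/Em 480/540 nm read at 5 and 30 min, then after adding cAMP or buffer, at room temperature.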

[5] = target: Rap guanine nucleotide exchange factor 3 (Homo sapiens) (UniProt O95398); test: Counterscreen qHTS for agonist of cAMP-regulated guanine nucleotide exchange factor 3 (EPAC1) (AID 1645889); also: nearly all actives have a fitted effect of over 40% in size; also: potency is read from the fitted curve at half-maximal effect
Method in brief: as §1

Chain of Rap guanine nucleotide exchange factor 3 (Homo sapiens) (O95398 whole entry, looked up): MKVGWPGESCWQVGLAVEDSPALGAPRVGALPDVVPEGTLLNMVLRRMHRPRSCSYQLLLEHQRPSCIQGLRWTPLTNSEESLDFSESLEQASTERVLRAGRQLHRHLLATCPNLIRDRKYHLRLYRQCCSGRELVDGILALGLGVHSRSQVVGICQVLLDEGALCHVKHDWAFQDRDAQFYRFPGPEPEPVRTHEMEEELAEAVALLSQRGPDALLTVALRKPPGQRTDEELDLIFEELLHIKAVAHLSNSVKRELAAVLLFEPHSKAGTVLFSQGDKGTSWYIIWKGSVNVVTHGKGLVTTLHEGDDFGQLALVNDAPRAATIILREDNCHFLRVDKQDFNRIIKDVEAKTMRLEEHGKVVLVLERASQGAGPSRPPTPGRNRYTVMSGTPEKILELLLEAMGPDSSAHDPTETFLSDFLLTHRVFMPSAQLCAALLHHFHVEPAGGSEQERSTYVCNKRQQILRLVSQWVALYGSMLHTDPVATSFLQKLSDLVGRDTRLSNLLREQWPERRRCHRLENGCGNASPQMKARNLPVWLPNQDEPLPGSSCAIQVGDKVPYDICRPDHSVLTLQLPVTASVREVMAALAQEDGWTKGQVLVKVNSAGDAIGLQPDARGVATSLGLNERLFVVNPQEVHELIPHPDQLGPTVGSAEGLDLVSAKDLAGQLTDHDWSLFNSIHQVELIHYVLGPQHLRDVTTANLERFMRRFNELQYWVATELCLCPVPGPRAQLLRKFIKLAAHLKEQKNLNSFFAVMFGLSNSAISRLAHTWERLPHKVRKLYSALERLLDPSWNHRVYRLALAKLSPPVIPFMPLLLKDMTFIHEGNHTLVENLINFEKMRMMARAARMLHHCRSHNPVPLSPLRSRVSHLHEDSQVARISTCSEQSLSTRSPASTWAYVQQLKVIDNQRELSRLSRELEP
Chain of Rap guanine nucleotide exchange factor 4 (Homo sapiens) (Q8WZA2 whole entry, looked up): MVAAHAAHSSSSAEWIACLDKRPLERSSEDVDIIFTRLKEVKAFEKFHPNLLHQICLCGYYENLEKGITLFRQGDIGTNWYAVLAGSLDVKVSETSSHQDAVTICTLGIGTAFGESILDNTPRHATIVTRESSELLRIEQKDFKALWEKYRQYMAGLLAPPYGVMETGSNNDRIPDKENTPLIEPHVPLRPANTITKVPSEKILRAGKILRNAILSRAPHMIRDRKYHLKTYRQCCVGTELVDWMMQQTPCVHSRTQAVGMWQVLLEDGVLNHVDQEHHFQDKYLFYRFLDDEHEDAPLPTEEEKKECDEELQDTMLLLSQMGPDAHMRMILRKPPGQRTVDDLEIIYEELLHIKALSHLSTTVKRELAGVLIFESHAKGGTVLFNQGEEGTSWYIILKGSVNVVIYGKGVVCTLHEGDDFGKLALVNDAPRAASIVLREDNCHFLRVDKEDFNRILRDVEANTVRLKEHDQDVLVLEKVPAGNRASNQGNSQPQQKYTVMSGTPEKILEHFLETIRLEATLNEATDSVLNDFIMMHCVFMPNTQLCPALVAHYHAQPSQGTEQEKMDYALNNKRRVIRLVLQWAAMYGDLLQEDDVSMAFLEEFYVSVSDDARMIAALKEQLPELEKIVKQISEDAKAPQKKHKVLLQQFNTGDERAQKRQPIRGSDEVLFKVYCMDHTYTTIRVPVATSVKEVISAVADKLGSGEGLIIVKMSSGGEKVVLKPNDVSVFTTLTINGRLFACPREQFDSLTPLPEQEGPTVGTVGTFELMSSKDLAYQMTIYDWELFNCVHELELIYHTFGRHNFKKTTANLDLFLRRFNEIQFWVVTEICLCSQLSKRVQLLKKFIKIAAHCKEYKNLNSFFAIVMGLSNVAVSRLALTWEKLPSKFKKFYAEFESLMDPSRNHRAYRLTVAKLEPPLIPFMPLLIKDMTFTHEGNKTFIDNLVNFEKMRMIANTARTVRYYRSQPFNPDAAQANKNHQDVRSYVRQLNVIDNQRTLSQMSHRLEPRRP

| Structure (SMILES) | Potency [1] | Potency [2] | Potency [3] | Potency [4] | Potency [5] | activation [2] | activity change, negative = inhibition [4] | activation [5] |
| --- | --- | --- | --- | --- | --- | --- | --- | --- |
| COc1ccc(OCC(=O)NCc2ccc3c(c2)CCN3C(=O)c2cccc(C)c2)cc1 | inactive | inactive | inactive | inactive | inactive |  |  |  |
| O=c1cc(CSc2nc3ccccc3c(=O)[nH]2)c2ccc(O)cc2o1 | inactive | inactive | inactive | inactive | inactive |  |  |  |
| Cc1ccc2nc(-c3ccccc3)c(Cc3cccc(F)c3)n2c1 | inactive | inactive | 0.426 µM (active) | inactive | inactive |  |  |  |
| Cc1cc(C(=O)Cn2ncc(Cl)c(Cl)c2=O)c(C)n1CC(F)(F)F | inactive |  | inactive |  |  | 1.17% [at 17.1 µM, percent relative to cAMP agonist control] | -8.86% [at 30.8 µM] | 8.2% [at 30.8 µM] |
| CC(C)(C)N1CC(c2nc3ccccc3n2CCOc2ccccc2)CC1=O (stereo not given) | inactive | inactive | inactive | inactive | inactive |  |  |  |
| Cc1csc(NC(=O)CSCC(=O)O)c1-c1nc2ccccc2s1 | inactive | inactive | inactive | inactive | inactive |  |  |  |
| CCOc1cc(/C=C(/C#N)c2ccc(Cl)cc2)cc(Cl)c1OCC(=O)O | inactive |  | inactive |  |  | 3.22% [at 17.1 µM, percent relative to cAMP agonist control] | -8.72% [at 30.8 µM] | 10.8% [at 30.8 µM] |
| COc1ccc(CCn2c(=N)c(C(=O)NC3CCCCC3)cc3c(=O)n4ccccc4nc32)cc1 | inactive | inactive | inactive | inactive | inactive |  |  |  |
| O=C(O)CCc1ccc(-c2ccc(Br)cc2)n1-c1ccc(O)cc1 | inactive | inactive | 42.6 µM (active) | inactive | inactive |  |  |  |
| CCc1ccc(N=C2NC(=O)/C(=C/c3cc(Br)c(OCC(=O)O)c(OC)c3)S2)cc1 | inactive |  | inactive |  |  | -6.04% [at 17.1 µM, percent relative to cAMP agonist control] | -19.5% [at 30.8 µM] | 15.5% [at 30.8 µM] |
| CCOc1ccc(/C=C/C(=O)c2c(O)c3ccccc3oc2=O)cc1 | inactive | inactive | inactive | inactive | inactive |  |  |  |
| CCOc1ccc2nc(NC3=NC(c4ccc(OC)cc4)CC(=O)N3)nc(C)c2c1 (stereo not given) | inactive |  | inactive |  |  | 2.86% [at 17.1 µM, percent relative to cAMP agonist control] | -8.36% [at 30.8 µM] | 10.5% [at 30.8 µM] |
| O=C(Nc1nc2ccccc2[nH]1)C1CCN(S(=O)(=O)c2cccs2)CC1 | inactive | inactive | inactive | inactive | inactive |  |  |  |
| O=C1NC[C@H](Cc2ccc(O)cc2)N(C[C@@H]2CCCN2C[C@H](Cc2ccc(O)cc2)N2C[C@H](Cc3ccccc3)N(CC3CCCCC3)C(=O)C2=O)C1=O | inactive |  | inactive |  |  | -4.51% [at 17.1 µM, percent relative to cAMP agonist control] | -13.5% [at 30.8 µM] | 17.8% [at 30.8 µM] |
| CCN(CC)c1ccc2cc(C(C)=O)c(=O)oc2c1 | 89.1 µM (active) | 100 µM (active) | inactive | inactive | 50.1 µM (active) |  |  |  |
| C[C@@H]1ON(C)[C@H]2C[C@H]3c4[nH]c5ccc(-c6ccc7c(c6)OCO7)cc5c4CCN3C(=O)[C@@H]12 | inactive |  | inactive |  |  | 1.59% [at 17.1 µM, percent relative to cAMP agonist control] | -7.04% [at 30.8 µM] | 32% [at 30.8 µM] |
| COc1cc(O)c(C(CC(=O)N2CCCC(C)C2)c2ccc3c(c2)OCO3)c(OC)c1 (stereo not given) | inactive |  | inactive |  |  | -10.6% [at 17.1 µM, percent relative to cAMP agonist control] | -20% [at 30.8 µM] | 13.2% [at 30.8 µM] |
| CCOc1ccc(S(=O)(=O)Nc2cc(NS(=O)(=O)c3ccc(OCC)cc3)cc(C(=O)O)c2)cc1 | inactive | inactive | inactive | inactive | inactive |  |  |  |
| CC[C@@H]1CC=C[C@H]2[C@H]1C(=O)N(Cc1ccccc1)[C@H]2c1ccc(C(F)(F)F)cc1 | inactive | inactive | inactive | inactive | inactive |  |  |  |

| Structure (SMILES) | Potency [1] | Potency [2] | Potency [3] | Potency [4] | Potency [5] | activation [2] | activity change, negative = inhibition [4] | activation [5] |
| --- | --- | --- | --- | --- | --- | --- | --- | --- |
| CCC(CC)c1nnc(NC(=O)CSCc2c(C)noc2C)s1 | inactive | inactive | inactive | inactive | inactive |  |  |  |
| O=C(Nc1nc(-c2ccc(Cl)cc2)cs1)C1=COCCO1 | inactive |  | inactive |  |  | 5.12% [at 17.1 µM, percent relative to cAMP agonist control] | -14.7% [at 30.8 µM] | 13.1% [at 30.8 µM] |
| CCOC(=O)C(C)n1nc(-c2ccccc2)c2ccccc2c1=O (stereo not given) | inactive | inactive | inactive | inactive | inactive |  |  |  |
| Cc1ccc(-c2ccc(CN3C(CC(C)C)C(=O)N(Cc4cn(CCC5OCCO5)nn4)CCS3(=O)=O)cc2)cc1 (stereo not given) | inactive | inactive | inactive | inactive | inactive |  |  |  |
| CCCCN1C(=O)C(NC(=O)c2ccc(C(C)(C)C)cc2)(C(F)(F)F)C(C(=O)OC)=C1C (stereo not given) | inactive | inactive | inactive | inactive | inactive |  |  |  |
| COC(=O)c1cc(Sc2c(Cl)cccc2Cl)ccn1 | inactive | inactive | 30.1 µM (active) | inactive | inactive |  |  |  |
| C=CCN(CC=C)Cc1cc(=O)oc2cc(C)c(Cl)cc12 | inactive |  | inactive |  |  | 4.33% [at 17.1 µM, percent relative to cAMP agonist control] | -4.4% [at 30.8 µM] | 3.33% [at 30.8 µM] |
| Cc1nn(-c2ccccc2)c(Cl)c1/C=C1\SC(=S)N(CCCCCC(=O)O)C1=O | inactive |  | inactive |  |  | -0.0903% [at 17.1 µM, percent relative to cAMP agonist control] | -15.3% [at 30.8 µM] | 22.3% [at 30.8 µM] |
| COc1cc(Cl)cc(/C=N\NC(=O)c2ccc3c(c2)OCO3)c1O | inactive | inactive | inactive | inactive | inactive |  |  |  |
| CCOC(=O)Cc1csc(NC(=O)COc2ccc3ccccc3c2)n1 | inactive |  | inactive |  |  | 9.25% [at 17.1 µM, percent relative to cAMP agonist control] | 5.57% [at 30.8 µM] | 21.1% [at 30.8 µM] |
| O=C(NNc1cc(N2CCOCC2)nc(N2CCOCC2)n1)c1ccc([N+](=O)[O-])cc1 | inactive | inactive | inactive | inactive | inactive |  |  |  |
| CC(C)(C)c1ccc(C(=O)NCC2CCCN2S(=O)(=O)c2ccccc2)cc1 (stereo not given) | inactive | inactive | inactive | inactive | inactive |  |  |  |
| Cc1cccc2sc(N(CCCN(C)C)C(=O)CCS(=O)(=O)c3ccccc3)nc12 | inactive | inactive | inactive | inactive | inactive |  |  |  |
| CCCCNC(=O)CN1CCN(c2ncc(NC(=O)c3ccc(Cl)cc3)cc2C(=O)O)CC1 | inactive | inactive | inactive | inactive | inactive |  |  |  |
| CC(C)CC1C(=O)N(Cc2cn(Cc3ccco3)nn2)CCS(=O)(=O)N1Cc1ccc(-c2ccccc2)cc1 (stereo not given) | inactive | inactive | 19 µM (active) | inactive | inactive |  |  |  |
| Cc1ccc(NC(=O)C2(C)CCN2CCc2ccccc2)cc1 (stereo not given) | inactive |  | inactive |  |  | -1.02% [at 17.1 µM, percent relative to cAMP agonist control] | 1.14% [at 30.8 µM] | 6.12% [at 30.8 µM] |
| Clc1ccc(CON/C=N/c2ncnc3sccc23)cc1 | inactive |  | inactive |  |  | 8% [at 17.1 µM, percent relative to cAMP agonist control] | -10% [at 30.8 µM] | 11.3% [at 30.8 µM] |
| CCN(c1ccc(NC(=O)CCc2nc3sc4c(c3c(=O)[nH]2)CCCC4)cc1)C(C)C | inactive |  | inactive |  |  | -1.91% [at 17.1 µM, percent relative to cAMP agonist control] | -10.9% [at 30.8 µM] | 2.05% [at 30.8 µM] |
| COc1ccc(S(=O)(=O)Nc2ccccc2SC)cc1C | inactive | inactive | 10.7 µM (active) | inactive | inactive |  |  |  |
